These results are taken from PubChem BioAssay (Tox21).

Records with an inconclusive call do not appear. Entries that show only a call come without a potency. Unmarked numbers belong to inactive results. The source made the active and inactive calls. Calls come from the whole dose curve.

The first test is described as follows: p53 small molecule agonists, cell-based qHTS assay with rat liver microsomes (AID 1963578). To be noted: HCT-116 p53RE-bla, beta-lactamase ratio, 16 h; series mostly up to 66 µM. Put shortly: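 Rat liver microsome activation: microsomes 0.5 mg/mL, NADPH 0.5 mg/mL final; p53RE-bla cells, 16 h 37 C; LiveBLAzer readout, 2 h RT dark.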
On the technique in general: In qHTS, concentration-response curves come from the screen itself.
Turning to `CN=C(NC#N)Nc1ccc(C2=NNC(=O)CC2C)cc1` (stereo not given), the Potency entry was “inactive”.
Regarding `CCN(CC)CCOC(=O)C(Cc1cccc2ccccc12)CC1CCCO1` (stereo not given), the Potency result is “inactive”.
`O=c1[nH]cnc2ccccc12`: the Potency entry is “inactive”.
Regarding `CCCCCCCCCCOc1cc2c(=O)c(C(=O)OCC)c[nH]c2cc1OCC`, the activation was 0.878% [at 5.99 µM].
The same measure, in the same setting: the same measure for `CCC(=O)CC(C)CC` (stereo not given): -2.6% [at 0.249 µM].
Take `CCCCOCCOC(=O)COc1ccc(Cl)cc1Cl`: the Potency entry is “inactive”.
`CC(=O)CC(=O)OC(C)(C)C`: the Potency entry was “inactive”.
On the same count and under the same terms, the same measure for `CC(COC(C)(C)C)OCCCO` (stereo not given): “inactive”.
The same measure, in the same setting: the result for `CCCC1CCCC(=O)O1` (stereo not given) reads “inactive”; that for `CCCCCCCCCOC(=O)c1ccccc1C(=O)OCCCCCCCCC`, “inactive”.
Still for that read-out and setting: the same measure for `N#CC1(N)CCCCC1`: “inactive”; for `Cc1ccc(-n2nc(C(C)(C)C)cc2NC(=O)Nc2ccc(OCCN3CCOCC3)c3ccccc23)cc1`: “inactive”; for `CCN(CCCCOC(=O)c1ccc(OC)c(OC)c1)C(C)Cc1ccc(OC)cc1` (stereo not given): “inactive”.
With `C=COCC(C)C`, the Potency result was “inactive”.
On the same count and under the same terms, the result for `C/C=C/C(=O)OCC(C)C` reads “inactive”; that for `N#CSc1ccc(N)c([N+](=O)[O-])c1`, “inactive”.
Regarding `C=C(C)C(=O)OCCCCCCCCCCOC(=O)C(=C)C`, the Potency entry was “inactive”.
The same measure, in the same setting: the same measure for `Cc1ccc(C(=O)Oc2ccc(C(O)CNC(C)(C)C)cc2OC(=O)c2ccc(C)cc2)cc1` (stereo not given): “inactive”; for `C/C=C/C(=O)Oc1c(CCCCCC(C)C)cc([N+](=O)[O-])cc1[N+](=O)[O-]`: “inactive”.
On the same count and under the same terms, the result for `O=C(CCCCCCCCc1cccnc1)N1CCC(C=C(c2ccccc2)c2ccccc2)CC1` reads “inactive”.
The same measure, in the same setting: the result for `O=C1CCCN1CCO` reads “inactive”.
As to `N=C(N)c1ccc(OCCCOc2ccc(C(=N)N)cc2)cc1`, the Potency result is “inactive”.
On the same count and under the same terms, the result for `COCCCCCCCCOCCC[Si](C)(O[Si](C)(C)C)O[Si](C)(C)C` reads “inactive”; that for `CCOC(=N)CC(=O)OCC`, “inactive”.
Still for that read-out and setting: the result for `Oc1ccc2c(c1)CCC2` reads “inactive”; that for `CC(C)(C)c1nnc(NS(=O)(=O)c2ccccc2)s1`, “inactive”.
Same read-out and setting: the same measure for `CCCCc1nc2cccnc2n1Cc1ccc(-c2ccccc2-c2nnn[nH]2)cc1`: “inactive”; for `O=C(O)Cc1csc(-c2ccc(Cl)cc2)n1`: “inactive”.
On to `CCOC(=O)Nc1ccc(NCc2ccc(F)cc2)nc1N`, for which the Potency entry is “inactive”.
For `CC(Cl)C(Cl)Cl` (stereo not given), the Potency entry is “inactive”.
As to `O=C(O)C[C@H](O)C[C@H](O)/C=C/c1c(C2CC2)nc2ccccc2c1-c1ccc(F)cc1`, the activation is -4.07% [at 13.6 µM].
Regarding `CC(=O)Nc1cccc(C)c1`, the Potency entry was “inactive”.
Same read-out and setting: the same measure for `CCCCCCc1ccc(N)cc1`: “inactive”; for `O=C=Nc1cccc(C(F)(F)F)c1`: “inactive”; for `Cc1cc(SC2=C(O)C[C@@](CCc3ccc(N)cc3)(C(C)C)OC2=O)c(C(C)(C)C)cc1CO`: “inactive”.
Still for that read-out and setting: the same measure for `CCCCC(CC)CN1C(=O)C2C3C=CC(C3)C2C1=O` (stereo not given): “inactive”; for `NCCS`: “inactive”.
The same measure, in the same setting: the result for `O=S1(=O)CC(Cl)(Cl)C(Cl)(Cl)C1` reads “inactive”.
As for `CN1CCN(C2Cc3ccccc3Sc3ccc(Cl)cc32)CC1` (stereo not given), the Potency result is “inactive”.
Regarding `CCOC(=O)C1=NN(c2ccc(Cl)cc2Cl)C(C)(C(=O)OCC)C1` (stereo not given), the Potency result was “inactive”.

A short description of another test: p53 small molecule agonists, cell-based qHTS assay with human liver microsomes: qHTS cell viability counter screen (AID 1963579). Note: nearly all actives have a fitted effect of over 45% in size. Note: potency is the fitted concentration of half-maximal effect. To be noted: p53RE-bla HCT-116 viability, ATP luminescence, 16 h, HLM; series mostly up to 66 µM. The procedure, abridged:
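Luminescent CellTiter-Glo read-out, 30 min at room temperature, gauged cytotoxicity in p53RE-bla cells exposed 16 h at 37 C to DMSO-dissolved compounds with metabolic activation by human liver microsomes and NADPH, each 0.5 mg/mL final.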
Take `CN=C(NC#N)Nc1ccc(C2=NNC(=O)CC2C)cc1` (stereo not given): the Potency result was “inactive”.
Same read-out and setting: the same measure for `CCN(CC)CCOC(=O)C(Cc1cccc2ccccc12)CC1CCCO1` (stereo not given): “inactive”.
`O=c1[nH]cnc2ccccc12`: the Potency entry was “inactive”.
`CCCCCCCCCCOc1cc2c(=O)c(C(=O)OCC)c[nH]c2cc1OCC`: the activity change, negative = cytotoxicity was 0.282% [at 5.99 µM].
`CCC(=O)CC(C)CC` (stereo not given): the activity change, negative = cytotoxicity was -9.86% [at 0.249 µM].
On to `CCCCOCCOC(=O)COc1ccc(Cl)cc1Cl`, for which the Potency entry is “inactive”.
Still for that read-out and setting: the result for `CC(=O)CC(=O)OC(C)(C)C` reads “inactive”; that for `CC(COC(C)(C)C)OCCCO` (stereo not given), “inactive”.
In the case of `CCCC1CCCC(=O)O1` (stereo not given), the Potency result is “inactive”.
Same read-out and setting: the same measure for `CCCCCCCCCOC(=O)c1ccccc1C(=O)OCCCCCCCCC`: “inactive”.
Same read-out and setting: the result for `N#CC1(N)CCCCC1` reads “inactive”; that for `Cc1ccc(-n2nc(C(C)(C)C)cc2NC(=O)Nc2ccc(OCCN3CCOCC3)c3ccccc23)cc1`, “inactive”.
Still for that read-out and setting: the result for `CCN(CCCCOC(=O)c1ccc(OC)c(OC)c1)C(C)Cc1ccc(OC)cc1` (stereo not given) reads “inactive”; that for `C=COCC(C)C`, “inactive”; that for `C/C=C/C(=O)OCC(C)C`, “inactive”.
Regarding `N#CSc1ccc(N)c([N+](=O)[O-])c1`, the Potency result is “inactive”.
The same measure, in the same setting: the same measure for `C=C(C)C(=O)OCCCCCCCCCCOC(=O)C(=C)C`: “inactive”; for `Cc1ccc(C(=O)Oc2ccc(C(O)CNC(C)(C)C)cc2OC(=O)c2ccc(C)cc2)cc1` (stereo not given): 0.397 µM (active); for `C/C=C/C(=O)Oc1c(CCCCCC(C)C)cc([N+](=O)[O-])cc1[N+](=O)[O-]`: 14.5 µM (active).
On the same count and under the same terms, the same measure for `O=C(CCCCCCCCc1cccnc1)N1CCC(C=C(c2ccccc2)c2ccccc2)CC1`: “inactive”; for `O=C1CCCN1CCO`: “inactive”.
The same measure, in the same setting: the same measure for `N=C(N)c1ccc(OCCCOc2ccc(C(=N)N)cc2)cc1`: “inactive”; for `COCCCCCCCCOCCC[Si](C)(O[Si](C)(C)C)O[Si](C)(C)C`: “inactive”.
Take `CCOC(=N)CC(=O)OCC`: the Potency entry was “inactive”.
On the same count and under the same terms, the result for `Oc1ccc2c(c1)CCC2` reads “inactive”; that for `CC(C)(C)c1nnc(NS(=O)(=O)c2ccccc2)s1`, “inactive”.
For the molecule `CCCCc1nc2cccnc2n1Cc1ccc(-c2ccccc2-c2nnn[nH]2)cc1`, the Potency result was “inactive”.
The same measure, in the same setting: the same measure for `O=C(O)Cc1csc(-c2ccc(Cl)cc2)n1`: “inactive”.
Same read-out and setting: the same measure for `CCOC(=O)Nc1ccc(NCc2ccc(F)cc2)nc1N`: “inactive”.
The same measure, in the same setting: the result for `CC(Cl)C(Cl)Cl` (stereo not given) reads “inactive”.
With `O=C(O)C[C@H](O)C[C@H](O)/C=C/c1c(C2CC2)nc2ccccc2c1-c1ccc(F)cc1`, the activity change, negative = cytotoxicity is -1.08% [at 13.5 µM].
On to `CC(=O)Nc1cccc(C)c1`, for which the Potency result is “inactive”.
In the case of `CCCCCCc1ccc(N)cc1`, the Potency entry is “inactive”.
The same measure, in the same setting: the result for `O=C=Nc1cccc(C(F)(F)F)c1` reads “inactive”; that for `Cc1cc(SC2=C(O)C[C@@](CCc3ccc(N)cc3)(C(C)C)OC2=O)c(C(C)(C)C)cc1CO`, “inactive”.
On to `CCCCC(CC)CN1C(=O)C2C3C=CC(C3)C2C1=O` (stereo not given), for which the Potency entry is “inactive”.
On the same count and under the same terms, the same measure for `NCCS`: “inactive”.
On the same count and under the same terms, the same measure for `O=S1(=O)CC(Cl)(Cl)C(Cl)(Cl)C1`: 5.76 µM (active); for `CN1CCN(C2Cc3ccccc3Sc3ccc(Cl)cc32)CC1` (stereo not given): “inactive”; for `CCOC(=O)C1=NN(c2ccc(Cl)cc2Cl)C(C)(C(=O)OCC)C1` (stereo not given): “inactive”.
